Calls of active or inactive are those of the source.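 The calls were made as follows, unless noted: active = visually confirmed hit in the image check and inhibition above 20%; inconclusive = visually confirmed hit but inhibition not above 20%; inactive = no visual hit in the image check.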

Voltage-gated potassium channel subunit beta-2 (Rattus norvegicus), sequence (P62483 whole entry, looked up): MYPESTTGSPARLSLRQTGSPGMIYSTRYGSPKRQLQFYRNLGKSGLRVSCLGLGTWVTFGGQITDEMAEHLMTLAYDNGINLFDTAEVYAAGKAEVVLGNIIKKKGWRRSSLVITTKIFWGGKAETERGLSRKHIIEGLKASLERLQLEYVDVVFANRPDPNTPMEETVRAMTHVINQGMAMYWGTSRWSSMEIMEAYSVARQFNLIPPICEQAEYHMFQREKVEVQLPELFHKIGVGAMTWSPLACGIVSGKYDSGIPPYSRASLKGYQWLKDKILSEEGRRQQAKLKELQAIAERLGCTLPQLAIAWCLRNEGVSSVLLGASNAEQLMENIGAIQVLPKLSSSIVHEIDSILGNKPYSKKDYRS

Test system in one assay: not listed separately
Briefly: inhibitors of E-selectin induction by TNFa, primary screen, imaging, HUVEC, immunofluorescence, MLSMR starter and 10KST1 sets (AID 487).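 As to inhibition: signal is fraction of cell area covered by stained E-selectin grains.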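 As to nuclei count: 100% = median nuclei count of all wells on the same plate.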 Conditions: HUVEC TNFalpha-induced E-selectin immunofluorescence imaging, at 2 µM; inhibition: stronger effect = higher value; nuclei count: measured here: cell number, toxicity.
Turning to `c1ccc(C2CC3CC(c4ccco4)N2O3)cc1` (centres undefined), the inhibition was -68.5% (inactive) and the nuclei count came to 118%.
For `C(#CCN1CCOCC1)COCC#Cc1ccccc1` the same measures were -4.6% (inactive) and 112%.
On the same counts, the results for `CN1CCN(c2c[nH]c(=O)[nH]c2=O)CC1` are -143% (inactive) and 105%.
On the same counts, the results for `CC(C)CC12CN3CCN(CC(C3)/C1=N/O)C2` are 4.9% (inactive) and 109%.
With `CCCCOc1ccc(CN2CCN(CCO)CC2)cc1`, the nuclei count is 96.5% and the inhibition was -3.3% (inactive).
For `CC(C)C(=O)c1cn(Cc2ccccc2C#N)c2ccccc12` the same measures were 99.8% and -24.8% (inactive).
On the same counts, the results for `Cc1ccc2nc(N3CCN(C)CC3)[nH]c2c1` are 97.7% and 5.8% (inactive).
For the compound `COc1ccc(CC2C(=O)NC(=O)NC2=O)c(OC)c1`, the inhibition is -3.4% (inactive) and the nuclei count was determined as 105%.
With `N#Cc1ccccc1Cn1cc(C(=O)C2CC2)c2ccccc21`, the inhibition is -50.9% (inactive) and the nuclei count was found to be 107%.
With `CC(C)(C)C(O)C(Oc1ccc(Cl)cc1)n1cncn1` (centres undefined), the inhibition is -5.1% (inactive) and the nuclei count stood at 131%.
On the same counts, the results for `O=C(CCCOc1ccc(Cl)cc1Cl)N1CCC2(CC1)OCCO2` are -51.1% (inactive) and 102%.
For `COc1ccc(CCn2c(O)c(C=NCCCN(C)C)c(=O)[nH]c2=O)cc1OC` the same measures were -38.1% (inactive) and 108%.
As for `COC(=O)CC1(Cc2ccccc2)C(=O)NC(=O)NC1=O`, the nuclei count amounted to 140% and the inhibition is -73.6% (inactive).
For `Cc1ccc(CC2C(=O)N(C)C(=O)N(C)C2=O)s1`, the inhibition is 40.2% (inactive) and the nuclei count turned out to be 101%.
Consider `Cc1oc2ccc(OC(=O)N(C)C)cc2c1C(=O)OC(C)C`, for which the inhibition is -78.3% (inactive) and the nuclei count was 155%.
On the same counts, the results for `CCn1nc(-c2ccccc2)nc2c(=O)n(C)c(=O)nc1-2` are -133% (inactive) and 109%.
On the same counts, the results for `O=c1[nH]c(=O)n(-c2ccc(F)cc2)c(O)c1C=Nc1ccccc1N1CCCC1` are -109% (inactive) and 118%.
For the compound `O=C(c1sc2ccccc2c1Cl)N1CCC2(CC1)OCCO2`, the nuclei count came to 105% and the inhibition was -59.7% (inactive).
As to `CCn1c(C)c(C(=O)O)c2cc(OC)ccc21`, the inhibition was 11.4% (inactive) and the nuclei count was 107%.
Take `Cc1cc(C)c(C(=O)CN2CCOCC2)c(C)c1`: the inhibition was -77.5% (inactive) and the nuclei count is 115%.
For `COC(=NC1CCCC1)C(O)c1c[nH]c2ccccc12` (centres undefined) the same measures were -22.4% (inactive) and 79.7%.
For the compound `CN1C(=O)C(Cc2cccc3ccccc23)C(=O)N(C)C1=O`, the nuclei count is 125% and the inhibition was -57.4% (inactive).
For the compound `CCCCn1c(C)c(C(=O)OCC)c2c(CN3CCOCC3)c(O)ccc21`, the nuclei count amounted to 100% and the inhibition is -44.3% (inactive).
With `CN1C(=O)N(C)C(=O)C2(Cc3ccccc3N3CCOCC32)C1=O` (centres undefined), the inhibition was -43.9% (inactive) and the nuclei count worked out at 148%.
For `CCOc1cccc(N2C(=O)CC(=O)NC2=O)c1` the same measures were -63.8% (inactive) and 107%.
Consider `Nc1ccnn1C1CCNCC1`, for which the nuclei count amounted to 127% and the inhibition is -43.8% (inactive).
On to `COc1ccc(CN2CCN(c3ccccc3F)CC2)c(OC)c1`, for which the nuclei count was 125% and the inhibition was -39% (inactive).
For `CCCNS(=O)(=O)c1ccc(OCC(=O)N2CCN(Cc3ccccc3)CC2)cc1` the same measures were 110% and -3.1% (inactive).
On the same counts, the results for `CC1(C)Cc2c(sc3c2C(=O)NC(c2cccnc2)N3)CO1` (centres undefined) are 106% and 4.5% (inactive).
Consider `CC(=NCCCN1CCOCC1)c1c(O)n(-c2ccccc2C)c(=O)[nH]c1=O`, for which the nuclei count was determined as 112% and the inhibition is -21.8% (inactive).
Turning to `COc1ccc(CC[n+]2cc(/N=C(\C)[O-])on2)cc1OC`, the nuclei count was found to be 95.3% and the inhibition was 48.2% (inactive).
In the case of `C=CCn1c(O)c(C(C)=Nc2ccc(N(CC)CC)cc2)c(=O)[nH]c1=O`, the inhibition is -33.7% (inactive) and the nuclei count is 109%.
For the compound `Cc1ccc(Cn2c(C)c3cnn(CC(=O)N4CCC5(CC4)OCCO5)c(=O)c3c2C)cc1`, the inhibition was -135% (inactive) and the nuclei count stood at 110%.
For `COC(=O)c1cncn1C(C)c1ccccc1` (centres undefined) the same measures were -88.8% (inactive) and 110%.
In the case of `CCN(CC)CCN=Cc1c(O)n(CCC2=CCCCC2)c(=O)[nH]c1=O`, the inhibition is 5.2% (inactive) and the nuclei count is 104%.
For `CC1=C(C(=O)N2CCC3(CC2)OCCO3)C2(CCC(C)CC2)OC1=O` (centres undefined) the same measures were -0.9% (inactive) and 103%.
On the same counts, the results for `CCN1CCN(Cc2cc(Br)cc(OC)c2O)CC1` are -82.5% (inactive) and 123%.
For `O=C(NC1(C(F)(F)F)Oc2ccc(Cl)cc2O1)N1CCC2(CC1)OCCO2` (centres undefined) the same measures were -97.5% (inactive) and 108%.

A further assay concerns the target Voltage-gated potassium channel subunit beta-2 (Rattus norvegicus) (UniProt P62483). Briefly: KvBeta enzyme negative modulators, primary screen, biochemical, NADPH fluorescence (AID 622;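 active = fluorescence slope higher than the sample average by over 3 SD, cut at about -0.22 in these data, passing the limit was not always enough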;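 also: slope of raw intensity against log time taken from 70 to 1610 s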). Conditions: recombinant KvBeta, 4-cyanobenzaldehyde reduction, at 10 µM, stronger effect = higher value.
Turning to `c1ccc(C2CC3CC(c4ccco4)N2O3)cc1` (centres undefined), the fluorescence slope was -0.514 (inactive).
Take `C(#CCN1CCOCC1)COCC#Cc1ccccc1`: the fluorescence slope is -0.622 (inactive).
Take `CN1CCN(c2c[nH]c(=O)[nH]c2=O)CC1`: the fluorescence slope was -0.495 (inactive).
With `CC(C)CC12CN3CCN(CC(C3)/C1=N/O)C2`, the fluorescence slope was -0.496 (inactive).
With `CCCCOc1ccc(CN2CCN(CCO)CC2)cc1`, the fluorescence slope is -0.43 (inactive).
The same measure, in the same setting: to `CC(C)C(=O)c1cn(Cc2ccccc2C#N)c2ccccc12` belongs -0.376 (inactive); to `Cc1ccc2nc(N3CCN(C)CC3)[nH]c2c1`, -0.506 (inactive); to `COc1ccc(CC2C(=O)NC(=O)NC2=O)c(OC)c1`, -0.406 (inactive).
Still for that read-out and setting: the figure for `N#Cc1ccccc1Cn1cc(C(=O)C2CC2)c2ccccc21` is -0.447 (inactive); for `CC(C)(C)C(O)C(Oc1ccc(Cl)cc1)n1cncn1` (centres undefined) it is -0.592 (inactive); for `O=C(CCCOc1ccc(Cl)cc1Cl)N1CCC2(CC1)OCCO2` it is -0.365 (inactive).
Still for that read-out and setting: the figure for `COc1ccc(CCn2c(O)c(C=NCCCN(C)C)c(=O)[nH]c2=O)cc1OC` is -0.446 (inactive); for `COC(=O)CC1(Cc2ccccc2)C(=O)NC(=O)NC1=O` it is -0.579 (inactive); for `Cc1ccc(CC2C(=O)N(C)C(=O)N(C)C2=O)s1` it is -0.471 (inactive).
Consider `Cc1oc2ccc(OC(=O)N(C)C)cc2c1C(=O)OC(C)C`, for which the fluorescence slope was -0.606 (inactive).
Same read-out and setting: to `CCn1nc(-c2ccccc2)nc2c(=O)n(C)c(=O)nc1-2` belongs -0.457 (inactive); to `O=c1[nH]c(=O)n(-c2ccc(F)cc2)c(O)c1C=Nc1ccccc1N1CCCC1`, -0.0108 (inactive).
Still for that read-out and setting: the figure for `O=C(c1sc2ccccc2c1Cl)N1CCC2(CC1)OCCO2` is -0.405 (inactive).
Same read-out and setting: to `CCn1c(C)c(C(=O)O)c2cc(OC)ccc21` belongs -0.495 (inactive); to `Cc1cc(C)c(C(=O)CN2CCOCC2)c(C)c1`, -0.419 (inactive).
With `COC(=NC1CCCC1)C(O)c1c[nH]c2ccccc12` (centres undefined), the fluorescence slope is -0.536 (inactive).
As to `CN1C(=O)C(Cc2cccc3ccccc23)C(=O)N(C)C1=O`, the fluorescence slope was -0.47 (inactive).
In the case of `CCCCn1c(C)c(C(=O)OCC)c2c(CN3CCOCC3)c(O)ccc21`, the fluorescence slope was -0.373 (inactive).
Regarding `CN1C(=O)N(C)C(=O)C2(Cc3ccccc3N3CCOCC32)C1=O` (centres undefined), the fluorescence slope was -0.363 (inactive).
In the case of `CCOc1cccc(N2C(=O)CC(=O)NC2=O)c1`, the fluorescence slope was -0.524 (inactive).
In the case of `Nc1ccnn1C1CCNCC1`, the fluorescence slope was -0.541 (inactive).
The same measure, in the same setting: the figure for `COc1ccc(CN2CCN(c3ccccc3F)CC2)c(OC)c1` is -0.38 (inactive); for `CCCNS(=O)(=O)c1ccc(OCC(=O)N2CCN(Cc3ccccc3)CC2)cc1` it is -0.476 (inactive); for `CC1(C)Cc2c(sc3c2C(=O)NC(c2cccnc2)N3)CO1` (centres undefined) it is -0.584 (inactive).
`CC(=NCCCN1CCOCC1)c1c(O)n(-c2ccccc2C)c(=O)[nH]c1=O`: the fluorescence slope is -0.506 (inactive).
Take `COc1ccc(CC[n+]2cc(/N=C(\C)[O-])on2)cc1OC`: the fluorescence slope is -0.574 (inactive).
The same measure, in the same setting: the figure for `C=CCn1c(O)c(C(C)=Nc2ccc(N(CC)CC)cc2)c(=O)[nH]c1=O` is -0.492 (inactive).
With `Cc1ccc(Cn2c(C)c3cnn(CC(=O)N4CCC5(CC4)OCCO5)c(=O)c3c2C)cc1`, the fluorescence slope was -0.332 (inactive).
The same measure, in the same setting: to `COC(=O)c1cncn1C(C)c1ccccc1` (centres undefined) belongs -0.488 (inactive); to `CCN(CC)CCN=Cc1c(O)n(CCC2=CCCCC2)c(=O)[nH]c1=O`, -0.618 (inactive); to `CC1=C(C(=O)N2CCC3(CC2)OCCO3)C2(CCC(C)CC2)OC1=O` (centres undefined), -0.377 (inactive).
As for `CCN1CCN(Cc2cc(Br)cc(OC)c2O)CC1`, the fluorescence slope is -0.441 (inactive).
Still for that read-out and setting: the figure for `O=C(NC1(C(F)(F)F)Oc2ccc(Cl)cc2O1)N1CCC2(CC1)OCCO2` (centres undefined) is -0.513 (inactive).

As usually defined, the inhibition is the relative decrease from the control value, in per cent.

The values above are taken from PubChem BioAssay.
